Measurements taken from PubChem BioAssay AID624341 (National Center for Advancing Translational Sciences (NCATS), 2012).
Calls of active or inactive are those of the source.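 How the source made its calls: active means potency half-inhibition concentration of 75 µM or lower; inconclusive means potency above 75 µM but under 100 µM; inactive means potency of 100 µM or higher.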

Molecular target: Ubiquitin carboxyl-terminal hydrolase 7 (Homo sapiens) (UniProt Q93009)
Assay: Inhibitors of USP1/UAF1: Hit Validation in USP7 Diubiquiting Gel Assay
Conditions: USP7 K63 diubiquitin cleavage, SDS-PAGE gel densitometry
From the text: Deubiquitinating enzymes (DUBs) are a class of enzymes that can cleave isopeptide bond formed between the C-terminal carboxylate of ubiquitin and a lysine side-chain amino group on the target protein. Among them, ubiquitin specific proteases (USPs) constitute the largest DUB family. Human USPs are emerging as promising targets for pharmacological intervention because of their connection to a number of human diseases, including prostate, colon and breast cancer (1, 2), pediatric acute lymphoblastic leukemia (3), and familial cylindromatosis (4). The advantage of inhibiting USPs lies in the potential specificity of therapeutic intervention that can lead to better efficacy and reduce nonspecific side effects. In a collaboration between the University of Delaware and the NIH Chemical Genomics Center, a high-throughput screen assay was developed to screen for USP1/UAF1 inhibitors. This miniaturized assay has a fluorescent read-out and is used to screen the NIH Molecular Libraries Small Molecule Repository (MLSMR) in order to identify a small molecule that inhibits USP1. Follow-up assays have also been developed to further test the hits from the primary screen. This assay validates the hits identified from the primary screen using a USP7 diubiquiting gel assay. NIH Chemical Genomics Center [NCGC] NIH Molecular Libraries Probe Centers Network [MLPCN] MLPCN Grant: DA030552-01 Assay Submitter (PI): Zhihao Zhuang, University of Delaware 1. Priolo, C., et al. (2006) The isopeptidase USP2a protects human prostate cancer from apoptosis. Cancer Res 66, 8625-8632 2. Popov, N., et al. (2007) The ubiquitin-specific protease USP28 is required for MYC stability. Nat Cell Biol 9, 765-774 3. […]
The inhibition assay contains 5 nM USP7, 2 microM K63 linked diubiquitin, and inhibitors at varied concentrations (0.08 microM - 114 microM). […] The intensity of the individual diubiquitin and monoubiquitin band was quantified using Quantity One 4.3.1 (Biorad, Hercules, CA). The percentage of the conversion was determined and used to calculate the reaction rate. […]

Ubiquitin carboxyl-terminal hydrolase 7 (Homo sapiens), sequence (Q93009 whole entry, looked up): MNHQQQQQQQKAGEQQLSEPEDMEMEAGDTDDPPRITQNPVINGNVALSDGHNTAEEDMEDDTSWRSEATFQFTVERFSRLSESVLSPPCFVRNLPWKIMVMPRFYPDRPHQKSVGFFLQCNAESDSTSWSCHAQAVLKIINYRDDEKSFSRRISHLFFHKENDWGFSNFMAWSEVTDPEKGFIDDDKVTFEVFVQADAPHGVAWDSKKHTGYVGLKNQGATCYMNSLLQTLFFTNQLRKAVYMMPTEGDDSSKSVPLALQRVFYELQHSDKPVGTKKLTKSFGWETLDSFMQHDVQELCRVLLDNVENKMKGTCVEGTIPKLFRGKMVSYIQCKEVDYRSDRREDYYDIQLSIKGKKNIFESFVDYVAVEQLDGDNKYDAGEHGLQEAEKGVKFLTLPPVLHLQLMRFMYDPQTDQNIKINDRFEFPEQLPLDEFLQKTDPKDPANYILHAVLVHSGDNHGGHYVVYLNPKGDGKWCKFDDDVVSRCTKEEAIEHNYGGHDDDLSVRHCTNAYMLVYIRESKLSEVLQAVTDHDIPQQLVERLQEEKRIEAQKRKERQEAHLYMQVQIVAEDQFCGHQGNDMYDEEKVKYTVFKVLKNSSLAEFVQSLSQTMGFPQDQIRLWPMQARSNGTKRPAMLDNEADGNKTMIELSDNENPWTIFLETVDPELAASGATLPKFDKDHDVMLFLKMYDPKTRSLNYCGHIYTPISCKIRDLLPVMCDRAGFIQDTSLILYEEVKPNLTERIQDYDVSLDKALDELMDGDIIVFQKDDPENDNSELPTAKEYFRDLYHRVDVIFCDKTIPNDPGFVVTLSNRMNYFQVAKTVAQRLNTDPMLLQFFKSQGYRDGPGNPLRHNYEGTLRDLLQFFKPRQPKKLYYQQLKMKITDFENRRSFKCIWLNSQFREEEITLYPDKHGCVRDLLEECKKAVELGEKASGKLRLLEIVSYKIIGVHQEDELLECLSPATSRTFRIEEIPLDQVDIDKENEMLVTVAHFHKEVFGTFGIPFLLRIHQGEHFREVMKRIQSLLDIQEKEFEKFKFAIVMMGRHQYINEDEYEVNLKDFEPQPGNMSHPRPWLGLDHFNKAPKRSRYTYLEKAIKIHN

Potency, active:
Cc1cccc(CNc2ccnc(-c3ccccc3C(F)(F)F)n2)c1 20.9 µM
FC(F)(F)c1ccccc1-c1nc(NCc2cccs2)c2ccccc2n1 37.8 µM
Cc1ccccc1-c1nc(NCc2cccs2)c2ccccc2n1 19.4 µM
